Data on 24 molecules can be found in PubChem BioAssay (NCATS).

The structures appear in SMILES notation. Calls of active or inactive are those of the source. How the calls were made is not given here. Where only a bound is given, the exact number is not on record here.
Potency means the concentration at half of the fitted maximal effect.

The test system of the test is HIV-1 nucleocapsid protein NCp7 (binding to TG oligonucleotide). Description: HIV Nucleocapsid (AID 346).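 Further: potency is for inhibitors that block NC binding and lower polarization.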 The conditions noted are these: HIV-1 NC / fluorescein-TGTGTGTG probe, fluorescence polarization. The procedure, abridged:
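Fluorescence polarization binding of 100 nM HIV-1 NC to 10 nM fluorescein-labelled TG4xF oligonucleotide. Buffer was Hepes pH 7.5 with 250mM NaCl, 1uM ZnCl2, TCEP and 2-mercaptoethanol. Compounds were incubated 1 hr at room temperature before the read.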
As to `O=C(Nc1cccc(F)c1)N1CC[C@@]2(CCCN(C(=O)c3cc(C(F)(F)F)cc(C(F)(F)F)c3)C2)C1`, the Potency was > 20 µM (inactive).
With `O=C(c1cccc(F)c1)N1CCC[C@@]2(CCN(Cc3nccs3)C2)C1` the figure was > 20 µM (inactive); with `O=c1c(-c2ccccc2)nc2cnc(Oc3ccccc3)nc2n1Cc1cccs1`, > 20 µM (inactive); with `COc1cccc(Nc2ncc3nc(-c4ccccc4)c(=O)n(C)c3n2)c1`, > 20 µM (inactive).
With `Cc1cnc(CNc2cc(-c3ccccc3C)ncn2)cn1` the figure was > 20 µM (inactive).
With `CC(=O)N1CCC2(CC1)CCN(c1cccc(-c3ccccc3)c1)CC2` the figure was > 20 µM (inactive); with `O=C(c1ccncc1)N1CCC2(CC1)CN(c1ccc(-c3ccccc3)cc1)C2`, > 20 µM (inactive).
Take `N#Cc1cccc(NC(=O)N2CCCC3(CCN(C(=O)c4ccncc4)CC3)C2)c1`: the Potency was > 20 µM (inactive).
With `CS(=O)(=O)Nc1cccc(-c2cncnc2Nc2ccc(F)cc2)c1`, the Potency is > 20 µM (inactive).
As to `CN(C)c1ncc2nc(-c3ccccc3)c(=O)n(C[C@H]3CCCO3)c2n1`, the Potency was > 20 µM (inactive).
For `N#Cc1cccc(-c2nccc(NCc3ccccc3)n2)c1`, the Potency was > 20 µM (inactive).
With `CN1CCN(c2ncc3nc(-c4ccc(Cl)cc4)c(=O)n(C4CC4)c3n2)CC1` the figure was > 20 µM (inactive).
As for `CN1CCCC2(CCN(C(=O)c3cc(C(F)(F)F)cc(C(F)(F)F)c3)CC2)C1`, the figure is > 20 µM (inactive); as for `CN(C)C(=O)c1ccc(-c2cc(N(C)Cc3ccco3)ncn2)cc1`, > 20 µM (inactive); as for `COc1cccc(Nc2ncc3ncc(=O)n(CCC#N)c3n2)c1`, > 20 µM (inactive).
With `CC(=O)NCCNc1nc(-c2cccc(C#N)c2)nc2ccccc12` the figure was > 20 µM (inactive); with `COc1ccc(Oc2ncc3nc(-c4cccc(C#N)c4)c(=O)n(CCC#N)c3n2)cc1`, > 20 µM (inactive).
Take `c1nc(NC2CC2)c2cc(-c3ccoc3)ccc2n1`: the Potency was > 20 µM (inactive).
With `COc1ccc2[nH]cc(CCNc3ncnc4ccc(-c5ccoc5)cc34)c2c1` the figure was > 20 µM (inactive); with `CC(=O)NCCNc1nc(-c2cccnc2)nc2ccccc12`, > 20 µM (inactive).
As to `CC(=O)N1CCC[C@@]2(CCN(c3ccncc3)C2)C1`, the Potency is > 20 µM (inactive).
As for `COc1ccc(CNc2ncnc3ccc(-c4ccccc4CN(C)C)cc23)c(OC)c1`, the Potency is > 20 µM (inactive).
`Cc1ccccc1-c1cc(Nc2ccc(F)cc2)ncn1`: the Potency was > 20 µM (inactive).
For `CN1CCN(c2ncnc3ccc(-c4ccccc4C#N)cc23)CC1`, the Potency was > 20 µM (inactive).
